Sampled rows, rich in hits. Any-hit rate of the full collection: about 0.51%.
E coli growth-1 – reduces bacterial viability in AddAB counter-screen; E. coli V3065 growth, OD600 absorbance, 18 h; inhibition, % at 11.9 µM; hit rate 0.27% among 330,000; AID 449728;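 active = inhibition above the campaign's mean inhibition across all tested compounds plus 3 SD, cut at about 9.9% in these data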;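 also: uninfected addAB+ strain grown without phage in ampicillin broth; 0% = DMSO wells and 100% = ciprofloxacin 0.95 µg/ml wells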
AddAB inh – less growth of phage-infected E. coli with AddAB; E. coli expressing H. pylori AddAB, absorbance growth; inhibition, % at 11.9 µM; hit rate 0.29% among 330,000; AID 435030; in the data active = inhibition above about 12%;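 also: 0% = vehicle wells of infected cells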
phage Ecoli inh – E. coli growth loss with phage present. inhibition, % at 11.9 µM. hit rate 0.26% among 360,000. growth absorbance; in the data active = inhibition above about 11%
E coli growth-2 – blocks Escherichia coli growth. OD600, 23 h; active compounds read low. OD600 absorbance (test concentration not listed). hit rate 0.21% among 330,000;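 active = OD600 absorbance below the run mean of sample wells minus 3.6 SD, in any replicate, cut at about 0.56 in these data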
Tat export inh – inhibitors of E. coli Tat protein transport | E. coli MC4100 TorA-mCherry Tat export, fluorescence | inhibition, % at 10 µM | hit rate 0.036% among 340,000;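 active = mean replicate inhibition at least 50% and at least half of replicates individually reaching 50%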;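 also: exported cargo escapes ClpAP degradation while cytoplasmic cargo is degraded and loses fluorescence; 0% = median of neutral control wells and 100% = median of NaSCN control wells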
Active calls of the source: *; ! = repeats disagree.

CCOC1OC(C(=O)N2CCOCC2)=CC(c2ccc(C(F)(F)F)cc2)C1CCCO (centres undefined) was read as E coli growth-2 0.69.
For Cc1cc(Cl)ccc1NNC(=O)c1cccs1 the results were E coli growth-1 3, AddAB inh 5, phage Ecoli inh 6, E coli growth-2 0.64 and Tat export inh -15.
For Cc1cc(=O)[nH]c(N=N/C(=N/Nc2ccccc2C)c2ccccc2)n1 the results were E coli growth-1 3, AddAB inh 1, phage Ecoli inh 5 and Tat export inh 3.
Screening CC[n+]1c(/C=C2\Sc3ccccc3N2C)ccc2cccc(C)c21 returned phage Ecoli inh 2, E coli growth-2 0.33* and Tat export inh 11.
Screening O=[N+]([O-])c1ccc2c(c1)oc1ccccc12 returned E coli growth-1 0, AddAB inh 2, phage Ecoli inh 2, E coli growth-2 0.72 and Tat export inh 5.
Screening CCN1CSC(=S)N(Cc2ccc(OC)cc2)C1 returned E coli growth-1 0, AddAB inh 1, phage Ecoli inh 0, E coli growth-2 0.5* and Tat export inh -30.
CC1c2cccc(O)c2C(O)=C2C(=O)[C@]3(O)C(O)=C(C(N)=O)C(=O)C(N(C)C)C3C(O)C21 (some centres undefined) was read as E coli growth-2 0.065*.
For CC(C)Cc1ccc(CN2CCCC(NC(=O)c3ccnn3C)C2)cc1 (centres undefined) the results were E coli growth-1 -1, AddAB inh 0, phage Ecoli inh 1, E coli growth-2 0.66 and Tat export inh 9.
`C/C(C=Nn1c(-c2ccco2)n[nH]c1=S)=C/c1ccccc1` gave E coli growth-2 0.7.
Screening Cc1cc([N+](=O)[O-])nn1CC(=O)NN=Cc1ccccc1Br returned E coli growth-2 0.7.
`CC(C)NC(=O)C1C[C@@]1(C)C(NC(=O)OCc1ccccc1)c1ccccc1` (some centres undefined) gave E coli growth-2 0.72.
For N=C(N)SCc1cn(-c2ccccc2)nc1-c1ccc(Br)cc1 the results were phage Ecoli inh 8, E coli growth-2 0.069* and Tat export inh 7.
For O=C(Nc1ccccc1C(=O)NC1CC1)c1ccc([N+](=O)[O-])o1 the results were phage Ecoli inh 16*, E coli growth-2 0.53 and Tat export inh -2.
`Nc1nc(SCC(=O)Nc2ncc(C(F)(F)F)cc2Cl)n[nH]1` gave E coli growth-1 12*, AddAB inh 9, phage Ecoli inh 2, E coli growth-2 0.71 and Tat export inh -10.
`O=C(Nc1cccnc1)Nc1cc(Cl)cc(Cl)c1` gave E coli growth-1 4, AddAB inh 4, phage Ecoli inh 10, E coli growth-2 0.5* and Tat export inh -11.
`CC1CCC[C@]2(CC(=O)c3cc(F)ccc3O2)C1` (some centres undefined) gave E coli growth-2 0.69.
NC(N)=NN=Cc1ccc(OCc2ccccc2Cl)cc1 was read as E coli growth-2 0.044*.
Cc1cc2oc(=O)cc(CN(C)Cc3cccc(F)c3)c2cc1Cl was read as E coli growth-1 2, AddAB inh -1, phage Ecoli inh 0, E coli growth-2 0.67 and Tat export inh 15.
CC(=O)Nc1ccc(C=NNC(=O)c2cc3ccccc3nc2C)cc1 was read as E coli growth-2 0.71.
`O=C(CSc1ccc2nnc(-c3ccccn3)n2n1)Nc1ccc2c(c1)OCO2` gave E coli growth-1 78*, AddAB inh 97*, phage Ecoli inh 1, E coli growth-2 0.71 and Tat export inh -9.
For O=c1c(O)c(-c2cc(O)c(O)c(O)c2)oc2cc(O)cc(O)c12 the results were E coli growth-1 10*, AddAB inh 11, phage Ecoli inh 10 and Tat export inh 9.
`O=C(Cn1c(CO)nc2ccccc21)NCCc1ccc(F)cc1` gave E coli growth-1 10*, AddAB inh 10, phage Ecoli inh 4, E coli growth-2 0.69 and Tat export inh 2.
Screening c1ccc2c(CC3CNCCN3CCC34CC5CC(CC(C5)C3)C4)cccc2c1 (centres undefined) returned E coli growth-2 0.59.
`CC(=O)NC(CC(=O)N(C)Cc1cccc(Cl)c1Cl)c1ccccc1` (centres undefined) gave E coli growth-1 3, AddAB inh 1, phage Ecoli inh 2, E coli growth-2 0.54* and Tat export inh -8.
`Cc1ccc(NC(=O)C2CCCN(c3ncccn3)C2)cc1F` (centres undefined) gave E coli growth-1 9.8*, AddAB inh 7, phage Ecoli inh 1, E coli growth-2 0.63 and Tat export inh -4.
For Cc1cccc(NC(=S)N/N=C/c2ccc([N+](=O)[O-])s2)c1 the results were E coli growth-1 19*, AddAB inh 15*, phage Ecoli inh 11 and Tat export inh -10.
`C#CCOCCOCCOCCNc1nc(N2CCOCC2)nc(N2CCN(C(=O)C(CC(N)=O)n3cc(C(N)C(C)CC)nn3)CC2)n1` (centres undefined) gave E coli growth-2 0.66.
C#CCOCCOCCOCCNc1nc(N2CCN(C(=O)C(CCC(=O)O)n3cc(C(N)CC(C)C)nn3)CC2)nc(N2CCN(C(=O)C(C(C)CC)n3cc(C(N)CO)nn3)CC2)n1 (centres undefined) was read as E coli growth-2 0.7.
Screening CC(C)CC(NC(=O)c1nc[nH]c1C(=O)N1CCC(C)CC1)C(=O)OCc1ccccc1 (centres undefined) returned E coli growth-2 0.69.
`CCn1cc(C(=O)O)c(=O)c2cnc(N3CCN(C(=S)NC(=O)c4ccc(Cl)cc4)CC3)nc21` gave E coli growth-1 4, AddAB inh 4 and E coli growth-2 0.43*.
For C[N+](C)(C)CCOP(=O)([O-])OCC(O)CO (centres undefined) the results were E coli growth-2 0.64.
`O=C(CC1CC=CCCC(Cc2ccc(F)cc2)C(=O)OCC(Cc2ccccc2)NC1=O)NCCO` (centres undefined) gave E coli growth-2 0.71.
`Cn1c(=O)c2c(ncn2CC(=O)NN=C/C(Br)=C/c2ccccc2)n(C)c1=O` gave E coli growth-2 0.61.
Screening Fc1cccc(NC(=S)Nc2ccc(Br)cc2)c1 returned E coli growth-1 0, AddAB inh 2, phage Ecoli inh 7, E coli growth-2 0.49* and Tat export inh -12.
`Nc1ccc2c(c1)N1CCN=C1S2` gave E coli growth-1 3, AddAB inh 2, phage Ecoli inh 2, E coli growth-2 0.64 and Tat export inh -11.
For OC(CNCCC1C=Nc2ccccc21)Cn1c2ccc(Cl)cc2c2cc(Cl)ccc21 (centres undefined) the results were E coli growth-1 0, AddAB inh 3, phage Ecoli inh 5, E coli growth-2 0.054* and Tat export inh -1.
For NC(=O)NN=Cc1ccccc1OC(=O)c1ccccc1Br the results were E coli growth-2 0.7.
`Cc1nc(N)nc(N)c1CCCc1ccc(Cl)c(Cl)c1` gave E coli growth-1 4, AddAB inh 5, phage Ecoli inh 4, E coli growth-2 0.41* and Tat export inh -16.
O=C1C(=O)c2cccnc2-c2ncccc21 was read as phage Ecoli inh 101*.

Compound activity from PubChem BioAssay.
